Measured values as given in PubChem BioAssay AID1049 (The Scripps Research Institute Molecular Screening Center, 2008).
Among all 200,000 compounds or so, about 780 (0.39%) were called active. The sample as a whole holds a higher share of actives than the screen did. Values without a mark were called inactive. No stated cut-off is given here; in the data, active means TR-FRET ratio above about 2000; inactive means the rest.

Assay: detection-format interference in TR-FRET ratio – biochemical, artefact control for PPARgamma SRC-2 agonist project, primary screen (AID 1049)
Details: TR-FRET artefact counter-screen; at 8 µM; active compounds read high

Structure (SMILES)	TR-FRET ratio
N#Cc1c(-c2ccc(Cl)cc2)c2c([nH]c1=S)CCCC2	2030 (active)
COc1ccc(C2CC(c3ccccc3)=NN2C(=O)COC(=O)COc2ccccc2)cc1 (stereo unspecified)	1620
COc1ccc(C(=O)NC2CCN(C(=S)NCCc3ccccc3)CC2)cc1	1560
O=C1NC(c2cccc(Cl)c2)Nc2ccccc21 (stereo unspecified)	1540
COc1ccccc1C1/C(=C(/O)c2ccc(C)cc2)C(=O)C(=O)N1Cc1ccco1 (stereo unspecified)	1510
Cn1c(=O)cc(SCC(=O)N2CCN(C(=O)c3ccco3)CC2)c2ccccc21	2320 (active)
Cc1ccccc1N1CCN(CCCOc2ccc3c(C)cc(=O)oc3c2)CC1	1510
O=S(=O)(/N=C(/Nc1ccccc1)c1ccccc1)c1cccs1	1640
O=C(O)Cc1sc(-c2ccccc2)nc1-c1cccs1	2400 (active)
CC(NC(=S)Nc1ccc(S(N)(=O)=O)cc1)c1ccc2c(c1)OCO2 (stereo unspecified)	1640
O=C1NC(c2ccccc2)=NC1(Nc1ccccn1)C(F)(F)F (stereo unspecified)	1690
Cc1cccc(-c2ncc(CN3CCC(CO)(CCCc4ccccc4)CC3)cn2)c1	1690
O=C(COC(=O)c1c2c(nc3ccccc13)/C(=C\c1cccs1)CCC2)Nc1ccccc1Cl	1590
CCN(CC)CCCNC(=O)c1cc(-c2cccc(Cl)c2)on1	1610
c1ccc(COc2nsnc2N2CCOCC2)cc1	1720
CCC(c1nnnn1C1CCCC1)N(Cc1cccs1)Cc1cc2cccc(C)c2[nH]c1=O (stereo unspecified)	1590
Cc1ccccc1N1C(=O)C(Oc2ccc(Cl)cc2)C1CNCC1CCCO1 (stereo unspecified)	1310
Cc1ccc(C(=O)O)cc1N1C(=O)CCCC1=O	1430
Cc1cc(=O)n2[nH]c(-c3sccc3-n3c(C)ccc3C)cc2n1	1620
O=C(O)/C=C/c1ccc(OCCCF)cc1	1530
CCOc1ccc(N2CC(C(=O)NCCN3C(=O)S/C(=C\c4cccnc4)C3=O)CC2=O)cc1 (stereo unspecified)	1470
Cc1cccc(OCc2ccc(C(=O)Nc3ccc(F)cc3)cc2)c1	1560
COC(=O)CSc1nccc(-c2cccs2)n1	1880
CCc1nnc(NS(=O)(=O)c2ccc(N=Cc3c(C)[nH]n(-c4ccc(C)cc4)c3=O)cc2)s1	1630

Structure (SMILES)	TR-FRET ratio
COc1ccc2c(Cl)c(-c3nnco3)sc2c1	2130 (active)
O=C(Oc1ccccc1)Oc1ccc2c(c1)oc(=O)c1ccccc12	2370 (active)
OCC1(CCc2ccccc2)CCN(Cc2ccc3nsnc3c2)CC1	2040 (active)
COc1ccc(OC)c(C(=O)CSc2nnc(-c3cccs3)o2)c1	1750
CCOC(=O)c1sc(NC(=O)CSc2nnc(-c3ccco3)o2)c(C(=O)OCC)c1C	1590
COc1ccc(CSc2nc(N3CCOCC3)c3c(c2C#N)CC(C)(C)OC3)cc1	1500
Cc1cc(OCC(=O)NC2CCN(C)CC2)ccc1[N+](=O)[O-]	1540
C=CCNC(=O)CSc1nc2sc(C)c(C)c2c(=O)[nH]1	1430
Cc1cc2ccccc2n1CCNC(=O)COc1ccc2ccccc2c1	3050 (active)
CC1(C)CC(=O)C/C(=N\NC(=O)c2cccs2)C1	1760
Cc1ccc(N2C(=O)C(NC(=O)c3c(F)cccc3F)(C(F)(F)F)C3=C2CC(C)(C)CC3=O)cc1 (stereo unspecified)	1460
Cc1nn(CC#N)c(=O)n1N(C)c1ncc(C(F)(F)F)cc1Cl	1490
CCCOc1ccc(NC(=O)C2OC3OC(C)(C)OC3C3OC(C)(C)OC23)cc1 (stereo unspecified)	1480
Cc1cc2ccccc2n1CCC(=O)O	1790
CN(CC(=O)N1CCN(c2ccccc2)CC1)S(=O)(=O)c1cccs1	1460
O=C(/C=C/c1ccccc1[N+](=O)[O-])OC1CCCCC1=O (stereo unspecified)	1570
CC(=O)Oc1ccc2c(C)c(CC(C)O)c(=O)oc2c1 (stereo unspecified)	1440
CCOC(=O)C1CCN(C(=O)CSc2cc(=O)n(C)c3ccccc23)CC1	2840 (active)
O=C(O)CC/C(=N\NC(=O)c1ccc(F)cc1)c1ccc(Br)cc1	1580
COc1cc(SC#N)ccc1N=Cc1c(C)[nH]n(-c2ccc(C)cc2)c1=O	1980 (active)
Cc1cccc2cc(CN(Cc3cccs3)C(c3nnnn3C3CCCC3)C(C)C)c(=O)[nH]c12 (stereo unspecified)	1580
Cc1ccc(-c2nc(-c3cccnc3)sc2CC(=O)Nc2ccc(C)c(Cl)c2)cc1	2240 (active)
Cc1ccc(/C=N\n2c(-c3ccccc3)n[nH]c2=S)s1	1450
O=C(NCc1ccco1)c1cc(-c2cccnc2)nc2ccc(Cl)cc12	1650

Structure (SMILES)	TR-FRET ratio
COc1ccc(OCC(=O)Nc2nnc(-c3ccco3)s2)cc1	2240 (active)
O=c1[nH]cnc2c1c(-c1ccccc1)cn2-c1ccc(F)cc1	1650
Cc1ccc(CNC(=O)COc2ccc3c(c2)CCC3)cc1	1560
N#Cc1ccc(-c2ccc(Cl)cc2)nc1Oc1ccc(F)cc1	5180 (active)
COC(=O)[C@@H]1CC[C@H](C)[C@@H](c2ccc(C)cc2)N1C(=O)c1ccc(/C=N/O[C@H](C)c2cn([C@@H]3COC[C@H]3O)nn2)cc1	1550
CC1Cc2ccccc2N1C(=O)c1cc2sccc2n1Cc1ccccc1 (stereo unspecified)	1970 (active)
COc1ccc(/C(O)=C2/C(=O)C(=O)N(c3nc(C)c(C)s3)C2c2ccco2)cc1 (stereo unspecified)	2180 (active)
COc1cc(/C=C/C(=O)OCC(=O)NC(=O)NCc2ccccc2)ccc1OCC#N	1430
CCN=C1S/C(=C\c2cc(Br)ccc2OCC(=O)OCC)C(=O)N1CC	1500
Cc1cc(C)c2nc(N3CCCC3)c(C#N)cc2c1	1740
Cc1ccc(NC(=O)COc2ccc(-n3ccnc3)cc2)cc1Cl	1510
O=C(CSCc1ccccc1)N1CCc2ccccc21	1410
CCCn1c(N)c(C(=O)CSc2nc3ccccc3c(=O)n2-c2ccc(OC)cc2)c(=O)[nH]c1=O	1480
Cc1nc(-c2ccccc2)sc1C(=O)/C=C/c1ccccc1	1450
CCN(CCn1cccn1)Cc1cn[nH]c1-c1ccc(OC)cc1F	1510
CCC1CCCCN1C(=S)Nc1ccc(C(C)=O)cc1 (stereo unspecified)	1340
NC(=NC(=O)c1ccccc1)N1CCOCC1	1360
N#Cc1c2c(c(-c3ccccc3)[nH]c1=O)CCCC2	1620
CC(C)OCCCNC(=S)N1CCC(C(=O)c2ccc3c(c2)OCCO3)CC1	1610
CCOC(=O)N/N=C/c1cccnc1	1680
COc1ccc(-n2c(O)c(C=NCC(c3ccco3)N3CCCC3)c3ccccc3c2=O)cc1OC (stereo unspecified)	1590
O=C(Nc1ccc2oc(-c3ccccc3F)nc2c1)c1ccco1	1310
Cc1ccc(CN(Cc2cccnc2)C(=S)Nc2cccc(Cl)c2C)cc1	1420
Cc1cc(C)c2c(c1)cc(C)c1nnc(SCC(=O)Nc3cc(C)on3)n12	1970 (active)

Structure (SMILES)	TR-FRET ratio
CN(C)S(=O)(=O)c1cccc(NC(=O)COC(=O)/C=C/c2cccs2)c1	1590
Cn1c(-c2sccc2OCc2cccc(C(F)(F)F)c2)n[nH]c1=S	1690
O=C(/C=C/c1ccc(Cl)cc1Cl)NCc1ccco1	1530
N#CC1(NC(=O)COc2ccc3oc4ccccc4c3c2)CCCCC1	1590
COc1ccccc1C1/C(=C(/O)c2ccc(OC(C)C)cc2)C(=O)C(=O)N1c1cc(C)on1 (stereo unspecified)	1930
COc1ccc(NC(=O)CN2C(=O)CSC2=O)cc1	1580
COc1cccc(NC(=O)CN(C)C(C)C(=O)Nc2ccc(C#N)cc2)c1 (stereo unspecified)	1560
Cc1ccc(-c2nc(C)sc2CC(=O)O)cc1	1600
CC(=O)c1ccc(-n2nnnc2SCC(=O)N2CCN(C(=O)c3ccco3)CC2)cc1	1580
COc1cccc(-c2ccc(SCC(=O)N3CCN(c4ccccc4)CC3)nn2)c1	1690
Cn1c(-c2sc3cc(C(F)(F)F)cnc3c2-c2ccccc2)n[nH]c1=S	2810 (active)
COc1cccc(NC(=S)N(Cc2ccc(C)cc2)Cc2ccccn2)c1	1700
CC(=O)Nc1ccc(S(=O)(=O)Oc2ccc(/C=N/N=C3/NC(=O)C(CC(=O)O)S3)cc2)cc1 (stereo unspecified)	1610
O=C(N1CCCCC1)N1CCN(C(=O)N2CCCCC2)CC1	1520
CC(C)OCCCNC(=O)c1ccc(C2SCC(=O)N2Cc2ccco2)cc1 (stereo unspecified)	1510
Cc1cc(Cl)ccc1OCCCC(=O)NCc1ccccn1	1540
O=C(/C=C/Nc1ccccc1OC(F)(F)F)C(F)(F)F	1490
CN(Cc1cccc2ncccc12)C(=O)CC1C(=O)NCCN1Cc1ccc(F)cc1 (stereo unspecified)	1420
Cc1cc(NC(C)C)n2c(nc3ccccc32)c1C#N	1630
COc1ccc2c(Cl)c(C(=O)NCc3ccco3)sc2c1	1570
Cc1nc2ccccc2n1CC(=O)N/N=C/c1cccnc1	1640
O=C(CSc1nnc(SCc2ccc(Cl)cc2)s1)N/N=C/c1ccccc1Cl	1600
CCOC(=O)c1cc2sccc2n1Cc1ccc(C#N)cc1	1400
O=C(c1ccncc1)c1ccc([N+](=O)[O-])cc1	1700

Structure (SMILES)	TR-FRET ratio
CC(C)(C)NC(=O)C(=O)NN=C1CCCCCCC1	1240
CCCCCC(O)c1cccc(OCc2ccc3ccccc3n2)c1 (stereo unspecified)	1460
COc1ccc(/C=N/Nc2ncnc3sc4c(c23)CCCC4)cc1O	1360
Cc1ccc(S(=O)(=O)N2CCOCC2)cc1NC(=O)CSc1nnc(N)s1	1520
CCCOc1ccc(C2C(C(=O)c3ccc(C)o3)=C(O)C(=O)N2CCCn2ccnc2)cc1 (stereo unspecified)	2170 (active)
COCC(=O)Nc1nnc(COc2ccccc2)s1	1270
NC(=O)CSc1oc(-c2cccs2)nc1S(=O)(=O)c1ccccc1	2010 (active)
Cc1cccc(OCc2nnc(SCC(=O)N3CCN(C(=O)c4ccco4)CC3)n2C)c1C	1760
Cc1n[nH]c(=S)n1/N=C/c1ccc(Br)o1	1670
COc1cc(/C=N/N=C(\N)c2nonc2N)cc(OC)c1OC	1490
COc1cccc(CN2CCNC(=O)C2CC(=O)N(C)CCc2ccccn2)c1 (stereo unspecified)	1620
Cc1ccc(-n2[nH]c(C)c(/C=N/N3C(=O)c4cccc5cccc(c45)C3=O)c2=O)cc1	1510
COc1ccc(C2/C(=C(/O)c3ccccc3)C(=O)C(=O)N2c2ncccn2)cc1OC (stereo unspecified)	1610
COCCNC(=S)N/N=C/c1c(C)[nH]c2ccccc12	1410
Cc1cc(C)c2c(NC(=O)C3CC3)nn(C)c2n1	1370
NC1=NC(=O)C(Cc2cccc(Cl)c2)S1 (stereo unspecified)	1490
COc1cc(OC)cc(-c2nnc(SCC(=O)Nc3ccc(C(=O)O)cc3)s2)c1	2010 (active)
CC(C(=O)N1CCOCC1)N1c2cccc3cccc(c23)S1(=O)=O (stereo unspecified)	2090 (active)
Cc1ccccc1-n1nc(C)c2c1N=C1C(Cl)=CC(Cl)=CN1C2c1ccc(C(=O)O)cc1 (stereo unspecified)	1440
COc1cccc(NC(=O)c2ccc3c(SCC(=O)O)c4c(nc3c2)CCCC4)c1	1460
